Test results reported in the OligoGym collection.
Further: reference of the scale not given here.

The sequences below were run against SRSF6 (assay: pooled miR-30 sensor sort-seq; sequence = guide strand). Details: shRNA.
For TAGATTTGCTCTTTGATCTAGA, the sensor-assay potency score (higher = more potent) was 0.174.
TAGATCTGCTTCGAGAATGTGA was tested, and the sensor-assay potency score (higher = more potent) was -0.00685.
With TTGATCTTGACTTTGAGCGAGA the sensor-assay potency score (higher = more potent) was -0.415.
TTGAGCGAGATCTAGAACGGGA showed a sensor-assay potency score (higher = more potent) of 0.0866.
For TTGACTTTGAGCGAGATCTAGA, the sensor-assay potency score (higher = more potent) was -0.299.
TACTTCGTGACCGTCTTCTAGA was tested, and the sensor-assay potency score (higher = more potent) was -0.126.
With TTGATCTAGATTTCCTGCCTTT the sensor-assay potency score (higher = more potent) was 0.199.
Sequence TTAGATTTGCTCTTTGATCTAG has a sensor-assay potency score (higher = more potent) of 0.289.
Work on TTTGAGGTCTACTTCGAGGAGG yielded a sensor-assay potency score (higher = more potent) of -0.608.
For TTGAAGTAGCTCTTTTTGGTGG, the sensor-assay potency score (higher = more potent) was -0.375.
With TTGATCGAGAACGTGATCGACC the sensor-assay potency score (higher = more potent) was -0.727.
Work on ATTTTTGAGGTCTACTTCGAGG yielded a sensor-assay potency score (higher = more potent) of -1.54.

Each sequence was assayed against SRSF7 in the same assay as above. Details: shRNA.
Sequence TATCAAAACGTGATCTCCGAGG has a sensor-assay potency score (higher = more potent) of -0.606.
TAGATCTTCTGAGTGAAGCTGA gave a sensor-assay potency score (higher = more potent) of 0.474.
TTTCTAACTCTCCTTTGCCAGC showed a sensor-assay potency score (higher = more potent) of -1.58.
TGCATCTCTAGGATCTTCGAAT gave a sensor-assay potency score (higher = more potent) of -1.39.
Sequence TTGATCGTCGAGGAGATGCTGA has a sensor-assay potency score (higher = more potent) of -0.317.
TTGATCTTGACCTCGACGGGGA gave a sensor-assay potency score (higher = more potent) of 0.107.
With TTTCTCGCAATCCATACAGTTC the sensor-assay potency score (higher = more potent) was -1.
For TAGATCTTGATCGTCGAGGAGA, the sensor-assay potency score (higher = more potent) was -0.545.
For TAAAGGACCATAATAACTGAAA, the sensor-assay potency score (higher = more potent) was -1.16.
TTACCAACATACACCTTGGTTT gave a sensor-assay potency score (higher = more potent) of -0.665.
TTCTGAGTGAAGCTGATCTTGA was tested, and the sensor-assay potency score (higher = more potent) was -0.735.
TAGACCTGGATCTTGATCTTGA gave a sensor-assay potency score (higher = more potent) of -0.00181.

Each sequence was assayed against SS18 in the same assay as above. Details: shRNA.
For TTGTGTGCAACATCTGCTGATA, the sensor-assay potency score (higher = more potent) was -0.703.
TTTCAGTCTGTAACAGTCCATT gave a sensor-assay potency score (higher = more potent) of -0.917.
With TATTGTATTGCTGAGAAGGAGG the sensor-assay potency score (higher = more potent) was -1.18.
TTATACACTGAATAAGATGGTT was tested, and the sensor-assay potency score (higher = more potent) was -0.124.
TAGAATCTGCTATTGTAGCAAG showed a sensor-assay potency score (higher = more potent) of -0.645.
ATTGTCATCCAACATCTTCTGA was tested, and the sensor-assay potency score (higher = more potent) was -0.704.
With TTTGTGTGCAACATCTGCTGAT the sensor-assay potency score (higher = more potent) was 0.199.
TTGTCATCCAACATCTTCTGAA gave a sensor-assay potency score (higher = more potent) of -0.31.
In the case of TTGTCATCTGATTCTGTACTGG, the sensor-assay potency score (higher = more potent) is reported as -0.29.
TTTATCTTTATAGCACACCATT was tested, and the sensor-assay potency score (higher = more potent) was -1.15.
In the case of TATTGTAGCAAGGTATACCAAG, the sensor-assay potency score (higher = more potent) is reported as -0.903.
With TTGGTTAACTTGACCCATCATT the sensor-assay potency score (higher = more potent) was -0.57.
